Assay results: PubChem BioAssay AID1159580 (chemical genetic matrix, 2015)
“And” between values parts separate entries of the source, which are not always exact repeats. Equal entries are not always repeated. In all, about 5,500 compounds went through this assay and about 2,000 (36%) were called active. About 18% were inconclusive and are not listed. Cut-off read from the data, not from the text of the source: active = normalized growth mostly below about 0.91 (no sharp cut-off); inconclusive = no clear call, values can overlap the other calls; inactive = mostly above about 0.92. This is one part of the list.

Experiment: chemical genetic growth profiling, strain panel (AID 1159580);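 note: tested at 20 µM; growth read once vehicle control cultures reached saturation at 30 °C; 1 = growth at the plate median or of vehicle wells; lower values mean less growth of the strain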
Details: S. cerevisiae deletion strains, growth OD

Measured: normalized growth

COc1cc(C(=O)O)cc(OC)c1O
inactive: locus YBR021W, strain FUR4, active compounds read low 1.08 | locus YBR229C, strain ROT2, active compounds read low 0.951 | locus YCL029C, strain bik1, active compounds read low 0.976 | locus YDL035C, strain GPR1, active compounds read low 1.01 | locus YDL074C, strain BRE1, active compounds read low 0.961 | locus YDL101C, strain DUN1, active compounds read low 0.982 | locus YDL185W, strain tfp1, active compounds read low 0.987 | locus YDL192W, strain arf1, active compounds read low 0.98 | locus YDR101C, strain arx1, active compounds read low 0.972 | locus YDR150W, strain NUM1, active compounds read low 0.979 | locus YDR162C, strain NBP2, active compounds read low 1.01 | locus YDR318W, strain mcm21, active compounds read low 1 | locus YDR388W, active compounds read low 0.978 | locus YDR502C, strain sam2, active compounds read low 0.982 | locus YEL061C, strain CIN8, active compounds read low 0.986 | locus YER110C, active compounds read low 0.977 | locus YER155C, strain BEM2, active compounds read low 1 | locus YER167W, strain BCK2, active compounds read low 1 | locus YGL078C, strain dbp3, active compounds read low 0.986 | locus YGL086W, strain mad1, active compounds read low 0.978 | locus YGL248W, strain PDE1, active compounds read low 0.985 | locus YGR135W, strain pre9, active compounds read low 1.05 | locus YGR229C, strain SMI1, active compounds read low 1.01 | locus YGR252W, strain gcn5, active compounds read low 1.04 | locus YHR030C, strain SLT2, active compounds read low 1.04 and 0.994 | locus YHR079C, strain IRE1 (second series), active compounds read low 0.977 | locus YHR079C, strain IRE1, active compounds read low 1.02 | locus YHR094C, strain hxt1, active compounds read low 0.984 | locus YHR129C, strain ARP1, active compounds read low 0.997 | locus YHR200W, strain rpn10, active compounds read low 0.98 | locus YIL066C, strain RNR3, active compounds read low 0.981 | locus YIL073C, strain SPO22, active compounds read low 0.983 | locus YIL125W, strain kgd1, active compounds read low 0.987 | locus YIR030C, strain dcg1, active compounds read low 0.988 | locus YJL095W, strain BCK1, active compounds read low 1.03 and 0.981 | locus YJL134W, strain LCB3, active compounds read low 0.994 | locus YJL168C, strain set2, active compounds read low 0.975 | locus YJL187C, strain SWE1 (second series), active compounds read low 0.971 | locus YJR043C, strain POL32, active compounds read low 0.991 | locus YJR066W, strain TOR1, active compounds read low 0.96 | locus YJR075W, strain HOC1, active compounds read low 0.997 | locus YKL009W, strain mrt4, active compounds read low 0.983 | locus YKL068W, active compounds read low 0.989 | locus YKL085W, strain MDH1 (second series), active compounds read low 0.983 | locus YKL085W, strain MDH1, active compounds read low 0.983 | locus YKR001C, strain vps1, active compounds read low 0.981 | locus YLR039C, strain RIC1, active compounds read low 0.952 | locus YLR058C, strain SHM2, active compounds read low 0.98 | locus YLR102C, strain apc9, active compounds read low 0.985 | locus YLR113W, strain HOG1, active compounds read low 1.01 | locus YLR262C, strain YPT6, active compounds read low 0.963 | locus YLR268W, strain sec22, active compounds read low 0.991 | locus YLR330W, strain CHS5, active compounds read low 0.996 | locus YLR342W, strain FKS1 (second series), active compounds read low 1.05 | locus YLR371W, strain rom2, active compounds read low 0.965 | locus YLR418C, strain cdc73, active compounds read low 1.01 | locus YML016C, strain PPZ1, active compounds read low 0.984 | locus YML032C, strain rad52, active compounds read low 0.975 | locus YML124C, strain tub3, active compounds read low 0.979 | locus YMR078C, strain ctf18, active compounds read low 0.977 | locus YMR223W, strain ubp8, active compounds read low 1.04 | locus YMR307W, strain GAS1, active compounds read low 1.01 | locus YNL067W, strain RPL9B, active compounds read low 0.962 | locus YNL128W, strain TEP1, active compounds read low 0.989 | locus YNL183C, strain NPR1, active compounds read low 0.979 | locus YNL233W, strain BNI4, active compounds read low 0.982 | locus YNL250W, strain rad50, active compounds read low 0.976 | locus YNL271C, strain bni1, active compounds read low 0.987 | locus YNL298W, strain CLA4, active compounds read low 0.994 | locus YNL307C, strain MCK1, active compounds read low 0.987 | locus YNR052C, strain pop2, active compounds read low 0.993 | locus YOL012C, strain htz1 1.1 | locus YOL147C, strain pex11, active compounds read low 0.984 | locus YOR061W, strain CKA2, active compounds read low 0.964 | locus YOR069W, strain VPS5, active compounds read low 0.995 | locus YOR136W, strain idh2, active compounds read low 0.971 | locus YOR144C, strain elg1, active compounds read low 0.991 | locus YOR184W, strain ser1, active compounds read low 0.992 | locus YOR231W, strain MKK1, active compounds read low 1.04 | locus YOR316C, strain cot1, active compounds read low 0.97 | locus YPL241C, strain CIN2, active compounds read low 0.999 | locus YPL256C, strain CLN2, active compounds read low 1.04 | locus YPR119W, strain clb2, active compounds read low 0.97 | locus YPR141C, strain kar3, active compounds read low 0.969 | locus YPR163C, strain tif3, active compounds read low 0.989 | locus YPR167C, strain met16, active compounds read low 0.988 | strain wtn01, active compounds read low 1
